Bioassay records: PubChem, Broad Institute
Hits are enriched below; roughly 3.1% of the tested compounds scored in any of these assays.
miR-122 sensor – miR-122 Renilla sensor signal increase in Huh7, primary screen, miR-122 inhibitor project, cell-based, single point, plate reader. activation (reporter increase), % at 12.5 µM. Huh7 miR-122 Renilla luciferase sensor, 48 h; neutral wells = 0, positive control = 100. hit rate 0.3% among 340,000;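 active means mean replicate activation score at least 90 and every replicate individually at or above 90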;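 further: higher luciferase means less miR-122 activity so hits act as miR-122 inhibitors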
C2C12 statin – suppressors of statin myotoxicity in C2C12 myotubes, primary screen, cell-based, single point, plate reader; C2C12 myotubes + simvastatin, ATP luminescence, 48 h; scaled: DMSO 0, geranylgeraniol control 100; rescue of ATP level, % at 7.49 µM; hit rate 0.78% among 330,000; AID 602340, 2012;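 active means mean ATP rescue above about 67%, or every replicate alone reaching that limit, limit read from the data, passing the limit was not always enough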;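 further: myotubes were challenged with 10 µM simvastatin during compound exposure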
EWS-Fli block – EWS/Fli-driven NR0B1 reporter inhibitors, primary screen, A673 cells, NR0B1 luciferase, luminescence, MLPCN library. viability-normalised. inhibition, % at 12.6 µM. hit rate 0.67% among 350,000;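 active means mean inhibition of at least 50% after viability correction, with every replicate also passing that limit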;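 further: firefly luciferase signal divided by Alamar Blue viability fluorescence both relative to DMSO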
PAX8 inh HTS – inhibitors of PAX8-driven TPO luciferase reporter, primary screen, RMG-I cells, single concentration; SteadyGlo, 24 h; inhibition, % at 12.6 µM; hit rate 1.2% among 360,000; AID 652154, 2013;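 active means mean replicate inhibition at least 60% with every replicate also reaching 60%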;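 further: luciferase light reporting Pax8 driven TPO promoter activity; plate controls were median of neutral control wells for no effect and mitoxantrone controls for full effect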
GSIS activator – GLuc luminescence reporter in INS-1E cells, primary screen for activators of glucose-dependent secretion of insulin; INS-1E GLuc reporter insulin secretion, 2-3 h; activation, % at 16.6 µM; hit rate 0.61% among 370,000;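 active means lowest replicate activation of at least 40%, so every replicate reaches that level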;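 further: 0% = median of neutral control wells and 100% = median of IBMX positive control wells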
Env fusion inh – inhibitors of HIV-1 Env-driven cell-cell fusion, primary screen, HeLa-JRFL effector, CEM21 target cells, luciferase; inhibition, % at 12.3 µM; hit rate 1.1% among 360,000;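 active means mean replicate inhibition score of at least 50 and every replicate individually at or above 50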;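 further: 0% = plate neutral controls and 100% = maraviroc near 300 nM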
* marks the source's active call; other numbers are inactive results; ? = inconclusive; . = no result given; [ ] = dose if it differs, or a comment.

SMILES | miR-122 sensor | C2C12 statin | EWS-Fli block | PAX8 inh HTS | GSIS activator | Env fusion inh
CCCCN1C=CC(=C2C(=O)c3ccccc3C2=O)C=C1 | -1 | -92 | 80* | 82* | 1 | 84*
C[C@@H]1CCCCO[C@@H](CN(C)Cc2ccc(C(F)(F)F)cc2)[C@@H](C)CN([C@@H](C)CO)C(=O)c2cc(NS(=O)(=O)c3cccs3)ccc2O1 | 8[16.7 µM] | -59 | 3 | ? | -19 | -11[16.7 µM]
Cn1c(=O)c2cc(S(=O)(=O)NCCC(=O)NCCC3=CCCCC3)ccc2n(C)c1=O | 103* | . | 9 | . | . | .
CN1[C@@H]2c3ccc(-c4ccccc4F)c(=O)n3C[C@@H]2[C@@H](CO)[C@@H]1C(=O)Nc1nccs1 | . | -3 | 0 | . | 14 | .
O=C([C@@H]1[C@@H](CO)[C@@H]2Cn3c(ccc(-c4ccncc4)c3=O)[C@@H]2N1CCC(F)(F)F)N1CCCCC1 | -2[16.7 µM] | -10 | -4 | 1 | 8 | .
COc1ccc(S(=O)(=O)Nc2ccc3c(c2)C(=O)N([C@@H](C)CO)C[C@@H](C)[C@@H](CN(C)C(=O)NC(C)C)OCCCC[C@@H](C)O3)cc1 | -5[16.7 µM] | . | -3 | -16 | -12 | -27[16.7 µM]
CC(C)NC(=O)Nc1ccc2c(c1)CC(=O)N([C@@H](C)CO)C[C@H](C)[C@H](CN(C)S(=O)(=O)c1ccccc1)O2 | 11[16.7 µM] | -8 | . | -16 | 7 | 23[16.7 µM]
COc1ccc(NC(=O)CSc2ccc3ccccc3c2)cc1S(=O)(=O)N1CCCCC1 | . | . | -24 | 36 | -5 | 56*
CCc1cc(-c2nnn(-c3cc(C(C)C)ccc3C)c2CC)ccc1-c1cn(CCc2c[nH]c3ccccc23)nn1 | -3 | 17 | 29 | 49 | -2 | 84*
C[C@@H]1CN([C@H](C)CO)C(=O)c2cccc(NC(=O)Nc3ccc(F)cc3)c2O[C@H]1CN(C)Cc1ccc(C(F)(F)F)cc1 | 165*[16.7 µM] | 39 | 10 | -1 | -20 | .
C[C@H](CO)N1C[C@H](C)[C@H](CN(C)CC2CC2)Oc2c(NS(C)(=O)=O)cccc2C1=O | -4[16.7 µM] | -23 | 1 | 1 | 4 | -3[16.7 µM]
COc1ccc(Cc2nc(-c3cccc(C)c3)no2)cc1 | -3 | 13 | . | . | . | .
C[C@@H]1CN([C@H](C)CO)C(=O)c2ccccc2-c2ccccc2CO[C@H]1CN(C)S(=O)(=O)c1ccccc1 | . | . | 6 | . | 9 | .
Cc1ccc(CNC(=O)c2ccc(N3CCCC3=O)cc2)cc1 | . | 8 | . | . | 12 | -77
c1ccc(-c2cc(N3CCCCCC3)n[nH]2)cc1 | 1 | 93* | . | . | -14 | -34
O=S(=O)(c1ccccc1F)N1CC[C@@H]2[C@@H](CO)Nc3ccc(-c4ccccc4F)cc3[C@@H]21 | 85[16.7 µM] | 16 | -19 | 13 | 3 | .
C[C@H](CO)N1C[C@H](C)[C@H](CN(C)S(=O)(=O)c2ccccc2)Oc2ccc(NC(=O)CCCCCC(=O)Nc3ccccc3N)cc2CC1=O | -11[16.7 µM] | 14 | 41 | 20 | 0 | 57*[16.7 µM]
CON(C)c1nc(OCCNC(=O)OCc2ccc(Cl)cc2C)nc(N(C)C)n1 | -9 | 9 | . | 12 | . | 150*
C=CCN([C@@H](CC(C)C)C(=O)OC)S(=O)(=O)N(CC=C)[C@@H](CC(C)C)C(=O)OC | . | -7 | -7 | 4 | -7 | 81*
COc1ccccc1NC(=O)N1C[C@@H]2[C@H](c3ccccc31)[C@@H](CO)N2C(=O)C1CC1 | 0[16.7 µM] | 13 | 3 | -2 | 6 | .
C[C@H](O)C#Cc1ccc2c(c1)O[C@H](CN(C)Cc1ccccc1)[C@@H](C)CN([C@@H](C)CO)S2(=O)=O | 54[16.7 µM] | -22 | 9 | . | 0 | -22[16.7 µM]
CCN(CC)CCn1c(=N)n(CCO)c2ccccc21 | -4 | . | . | . | . | .
C[C@@H]1CCCCO[C@H](CN(C)C(=O)c2ccccc2)[C@H](C)CN([C@@H](C)CO)C(=O)c2cc(NC(=O)NC3CCCCC3)ccc2O1 | -5[16.7 µM] | 42 | -5 | -12 | -31 | -32[16.7 µM]
C[C@H](CO)N1C[C@H](C)[C@H](CN(C)S(=O)(=O)c2ccc(Cl)cc2)Oc2c(NC(=O)C3CCCCC3)cccc2C1=O | -2[16.7 µM] | 2 | 6 | 17 | -19 | -14[16.7 µM]
Cn1cc(-c2ccccc2C(N)=O)c(=O)c2cc(Cl)ccc21 | 0 | 5 | 14 | 35 | 7 | 6
SMILES | miR-122 sensor | C2C12 statin | EWS-Fli block | PAX8 inh HTS | GSIS activator | Env fusion inh
COc1ccc(NC(=O)N(C)C[C@@H]2OCc3cn(nn3)CCCC(=O)N([C@@H](C)CO)C[C@@H]2C)cc1 | -1[16.7 µM] | 2 | -6 | -7 | -4 | .
CC[C@@]12C(=O)N(c3cccc(Cl)c3)C(=O)N1[C@H](c1ccc(Br)cc1)[C@@H]1C(=O)N(C(C)(C)C)C(=O)[C@@H]12 | -1 | -9 | -1 | -11 | -1 | 84*
COc1ccc(N=Cc2c(O)c3ccccc3n2C(C)=O)cc1 | 6 | 5 | -79 | -40 | 11 | -109
COc1ccc(CNC(=O)c2cnn3c(C(F)F)cc(C)nc23)cc1 | -2 | 25 | . | . | 80* | .
Cc1ccc(C(=O)CC(=O)c2cccc(F)c2)c(O)c1 | 4 | 2 | . | . | . | 61*
C[C@@H]1CCCCO[C@H](CN(C)C(=O)Nc2cccc3ccccc23)[C@@H](C)CN([C@H](C)CO)C(=O)c2cc(NS(=O)(=O)c3ccc(F)cc3)ccc2O1 | -6[16.7 µM] | . | 14 | -1 | -29 | 4[16.7 µM]
Cn1c(N)c(C(c2ccccc2)c2c(N)n(C)c(=O)n(C)c2=O)c(=O)n(C)c1=O | . | . | . | . | 41* | .
Cc1nn2c(nc(N3CCOCC3)c3ccccc32)c1C=C(C#N)C#N | -3 | 4 | 10 | 24 | 41* | .
CCC(=O)N1C[C@H](C)[C@@H](OC)CN(C)C(=O)c2ccc(NC(=O)c3ccccc3)cc2OC[C@H]1C | . | -4 | 0 | 5 | 2 | -2[16.7 µM]
COc1ccc(Nc2c(CCc3ccccc3)nc3nc(C)cc(C)n23)cc1 | . | . | 15 | -8 | 1 | 85*
O=C(O)CC(NC(=O)COc1ccccc1)c1cccc([N+](=O)[O-])c1 (stereo not drawn) | -4 | . | -12 | 16 | -24 | 14
CNC[C@@H]1Oc2ccc(NC(=O)Nc3ccc(F)cc3)cc2C(=O)N([C@@H](C)CO)C[C@H]1C | 6[16.7 µM] | -1 | -3 | -9 | -4 | .
C[C@@H]1CN([C@H](C)CO)C(=O)c2cc(-c3ccc(F)cc3)cnc2O[C@H]1CN(C)C(=O)C1CCC1 | 1[16.7 µM] | 7 | -1 | . | 2 | -6[16.7 µM]
CCCN1[C@@H]2Cn3c(ccc(-c4cccc(F)c4)c3=O)[C@H]1[C@@H](C(=O)N(C)C)[C@@H]2CO | . | . | -2 | . | 1 | .
CCCN(C)C[C@@H]1Oc2cc(C#Cc3cccc(F)c3)ccc2S(=O)(=O)N([C@H](C)CO)C[C@@H]1C | -6[16.7 µM] | 4 | 6 | . | 4 | 35[16.7 µM]
CCOC(=O)c1[nH]c2ccccc2c1NC(=O)Nc1ccc(OC)cc1 | 3 | 119* | . | . | . | .
CCC(=O)N1CC(=O)N2[C@H](CO)[C@H](c3ccc(-c4ccccc4F)cc3)[C@H]2C1 | . | . | 1 | . | 3 | .
